Source: PubChem BioAssay AID2315 (National Center for Advancing Translational Sciences (NCATS), 2010)
Values joined by “and” are separate entries in the source; they are usually repeats but may differ in a detail not shown here. Equal values may be shown once. About 27,000 (9.3%) of roughly 290,000 compounds were called active. This excerpt belongs to a sample that is enriched for actives. A number with no mark means an inactive call. Rule as the data show it: active = inhibition mostly above about 28% (no sharp cut-off); inactive = mostly below about 43%.

Assay: A qHTS for Small Molecule Inhibitors of Shiga Toxin; also: 0% is about no effect
Conditions: Vero cells, Shiga toxin protein synthesis inhibition reporter; at 38.7 µM, hits give high values

In order of falling inhibition:
1. Cc1c(C(=O)NC2CCCCC2)oc2ccccc12  60.6%
2. S=C(NCc1ccc2c(c1)OCO2)NCc1ccco1  53.2%
3. CC(=O)Nc1cccc(C(=O)Nc2nc(C)cs2)c1  42.6%
4. COC(=O)C(CC(C)C)NS(=O)(=O)c1cc(Br)ccc1Br (stereo not given)  40.7%
5. S=C(Nc1cccc(Cl)c1)Nc1ccc2cn[nH]c2c1  34.5%
6. Cc1ccc(COc2ccc(C(=O)NN)cc2)cc1  30.5%
7. Cc1nonc1NC(=O)c1ccccc1Br  30.3%
8. Cc1ccc2cccc(OCCCOc3ccccc3CO)c2n1  25.2%
9. CN1CCN(NC(=O)Nc2ccc(Br)cc2)CC1  24.3%
10. Cc1ccc(NC(=O)CN(C)Cc2ccc(F)cc2)c([N+](=O)[O-])c1  19.4%
11. CC(C)CC(=O)N1CCN(Cc2ccccc2Br)CC1  15.6%
12. COc1ccc2cc(C(=O)C3CCCN(C(=O)c4sc(C)nc4C)C3)ccc2c1 (stereo not given)  15.6%
13. O=C(COc1cccc(Cl)c1)NCc1ccccc1  15%
14. COc1ccc(CCNS(=O)(=O)c2cc3c(cc2C)NC(=O)CO3)cc1OC  14.5%
15. COCCn1cnc2c1c(=O)n(CC(=O)NN)c(=O)n2Cc1ccccc1  14.2%
16. FC(F)Oc1ccc(NC(=S)NCc2ccco2)cc1Cl  9.56%
17. C/C(=N\NC(=O)c1cc(-c2ccc(O)cc2)nc2ccccc12)c1cccnc1  6.02%
18. CCCn1nnc(NC(=O)COc2ccc(CC)cc2)n1  3.59%
19. Cc1cccc(CC(=O)N2CCN=C2SCc2ccc([N+](=O)[O-])cc2)c1  2.92%
20. O=C(CSc1ccc(-c2ccc(Br)cc2)nn1)NCC1CCCO1 (stereo not given)  2.72%
21. CCc1nonc1NC(=O)c1oc2ccc(Cl)cc2c1C  1.67%
22. FC(F)(F)c1cccc(NC(=S)Nc2cccc(Cl)c2)c1  1.44%
23. CC(=O)c1cc(C#N)c(N2CCCCC2)nc1C  1.31%
24. NNC(=O)c1cccc(COCC(F)(F)C(F)F)c1  -2.2%
25. Cc1ccc(S(=O)(=O)N(CC(O)CN2CCCCC2)c2cccc([N+](=O)[O-])c2)cc1 (stereo not given)  -3.58%
26. Cc1cccc(C)c1Nc1nnc(SCC(=O)Nc2sccc2C#N)s1  -3.87%
27. CC(C)c1ccc(NC(=O)C2CCCN(S(=O)(=O)c3cccnc3)C2)cc1 (stereo not given)  -4.38%
28. COc1ccc(NC(=O)CC2C(=O)NC3CCCCC3N2C(=O)c2ccc(F)cc2)cc1 (stereo not given)  -4.42%
29. Cc1nn(Cc2ccccc2)c(C)c1NS(=O)(=O)c1ccccc1  -5.63%
30. CCC(=O)c1c[nH]c(C(=O)NCC2CCCO2)c1 (stereo not given)  -5.73%
31. COc1ccc(SCc2noc(C(=O)NCC3CCCO3)c2C(=O)O)cc1 (stereo not given)  -6.14%
32. COc1ccc(C(=O)CCC(=O)Nc2ccc(Cl)cc2)cc1  -6.22%
33. Nc1nc(NCc2ccccc2)n(-c2ccccc2)n1  -6.24%
34. CCn1c(SCC(=O)Nc2nccs2)nnc1-c1ccco1  -6.37%
35. Cc1c(Br)c([N+](=O)[O-])nn1CC(=O)Nc1sc2c(c1C(=O)OC(C)C)CCC(C)C2 (stereo not given)  -7.24%
36. CCn1c(SCC(=O)Nc2nccs2)nnc1-c1ccncc1  -7.47%
37. COc1ccc(N(C(=O)c2cccnc2)S(=O)(=O)c2ccc(OC)c(OC)c2)cc1  -7.61%
38. CC1CC(C)CN(CCCNC(=O)Cn2ncc3c([nH]c4ccccc43)c2=O)C1 (stereo not given)  -7.63%
39. Cn1sc(=O)c2cc(S(=O)(=O)NC3CC3)ccc21  -7.9%
40. CC(=O)c1cc(C#N)c(N2CC(C)OC(C)C2)nc1C (stereo not given)  -8.18%
41. CC(NS(=O)(=O)c1ccc(OCC(=O)N2CCCC2)cc1)c1ccccc1 (stereo not given)  -8.81%
42. CCCOc1cccc(C(=O)NCCCNC(=O)c2cccnc2)c1  -9.24%
43. CNC(=O)C1CCN(S(=O)(=O)c2c(C)noc2/C=C/c2cccc(C)c2)CC1  -9.45%
44. Cc1cc(C(F)(F)F)nc(SCC(=O)Nc2nccs2)n1  -9.67%
45. CN(C)S(=O)(=O)c1cccc(NC(=S)NCc2ccc3c(c2)OCO3)c1  -10.4%
46. CCCNC(=O)CCn1nc(-c2ccccc2)c2ccccc2c1=O  -10.6%
47. CCCCCN(C(=O)CCC(=O)OCC(=O)NCc1ccc(OC)cc1)c1c(N)n(CCCC)c(=O)[nH]c1=O  -10.9%
48. CCN(CC)CCN1C(=O)C2C(C(=O)Nc3ccc(Br)cc3)C3C=CC2(O3)C1C(=O)NC1CCCCC1 (stereo not given)  -12%
49. COc1ccc(OC)c(C(C)NC(=S)Nc2ccc(S(=O)(=O)Nc3ncccn3)cc2)c1 (stereo not given)  -14%
50. ONC(=Nc1ccccc1)c1ccccc1Cl  -18.8%
51. COCc1cc(C)n(CC(=O)NCC2CCCO2)c(=O)c1C#N (stereo not given)  -20.7%
52. O=C(c1ccc(Cl)c(S(=O)(=O)N2CCCCC2)c1)N1CCCCCC1  -21.7%
53. COc1ccccc1CCCNC(=O)C1CCC(=O)N(CCN2CCOCC2)C1 (stereo not given)  -25.5%

For `O=C(O)Cc1csc(-c2cccc(Oc3ccccc3)c2)n1`, the inhibition was -2.34% and 18.5%.
With `COc1ccc2cc(C(=O)NCC3CCCO3)[nH]c2c1` (stereo not given) the inhibition was 81.7% (active).
For `Cc1ccc(NC(=O)c2oc3ccccc3c2C)c([N+](=O)[O-])c1`, the inhibition was 46.2% (active).
In the case of `Cc1nonc1NC(=O)c1oc2ccccc2c1C`, the inhibition is reported as 85.7% (active).
For `Cc1csc(NC(=S)Nc2cccc(Cl)c2)n1`, the inhibition was 126% (active).
For `S=C(NCc1ccco1)Nc1ccc2c(c1)OCCO2`, the inhibition was 69.3% (active).
In the case of `S=C(Nc1cccc(Cl)c1)Nc1ccc2c(c1)OCCO2`, the inhibition is reported as 61.2% (active).
For `CCCOc1cccc(C(=O)Nc2nnn(CCC)n2)c1`, the inhibition was 103% (active).
For `CC(C)c1cc(C(N)=O)c(NC(=O)c2cccc(COc3ccc(Br)cc3)c2)s1`, the inhibition was 199% (active).
With `CC(=O)c1cc(C#N)c(SCC(=O)C(C)(C)C)nc1C` the inhibition was 89.1% (active).
With `CC(=O)c1cc(C#N)c(SCC(=O)Nc2nccs2)nc1C` the inhibition was 65% (active).
In the case of `Cc1[nH]c2ccccc2c1SCC(=O)Nc1nccs1`, the inhibition is reported as 63.6% (active).
